# Results reported in publication PMC4336329 (PLoS ONE, 2015).
# The whole screen tested about 310,000 compounds, of which about 14,000 (4.5%) showed an effect of 50% or more. The effect is printed as a negative number. The list comes from a sample in which strong results are over-represented; it also holds similar structures and randomly drawn compounds.
# Target: human ether-à-go-go-related gene (hERG) potassium channel (human, UniProt Q12809)
# Test: primary screen, population patch clamp on CHO cells stably expressing hERG; higher = less effect of the substance
# 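Note: peak tail current of the secondary pulse compared with the same well before compound.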
# human ether-à-go-go-related gene (hERG) potassium channel, sequence (Q12809 whole entry, looked up): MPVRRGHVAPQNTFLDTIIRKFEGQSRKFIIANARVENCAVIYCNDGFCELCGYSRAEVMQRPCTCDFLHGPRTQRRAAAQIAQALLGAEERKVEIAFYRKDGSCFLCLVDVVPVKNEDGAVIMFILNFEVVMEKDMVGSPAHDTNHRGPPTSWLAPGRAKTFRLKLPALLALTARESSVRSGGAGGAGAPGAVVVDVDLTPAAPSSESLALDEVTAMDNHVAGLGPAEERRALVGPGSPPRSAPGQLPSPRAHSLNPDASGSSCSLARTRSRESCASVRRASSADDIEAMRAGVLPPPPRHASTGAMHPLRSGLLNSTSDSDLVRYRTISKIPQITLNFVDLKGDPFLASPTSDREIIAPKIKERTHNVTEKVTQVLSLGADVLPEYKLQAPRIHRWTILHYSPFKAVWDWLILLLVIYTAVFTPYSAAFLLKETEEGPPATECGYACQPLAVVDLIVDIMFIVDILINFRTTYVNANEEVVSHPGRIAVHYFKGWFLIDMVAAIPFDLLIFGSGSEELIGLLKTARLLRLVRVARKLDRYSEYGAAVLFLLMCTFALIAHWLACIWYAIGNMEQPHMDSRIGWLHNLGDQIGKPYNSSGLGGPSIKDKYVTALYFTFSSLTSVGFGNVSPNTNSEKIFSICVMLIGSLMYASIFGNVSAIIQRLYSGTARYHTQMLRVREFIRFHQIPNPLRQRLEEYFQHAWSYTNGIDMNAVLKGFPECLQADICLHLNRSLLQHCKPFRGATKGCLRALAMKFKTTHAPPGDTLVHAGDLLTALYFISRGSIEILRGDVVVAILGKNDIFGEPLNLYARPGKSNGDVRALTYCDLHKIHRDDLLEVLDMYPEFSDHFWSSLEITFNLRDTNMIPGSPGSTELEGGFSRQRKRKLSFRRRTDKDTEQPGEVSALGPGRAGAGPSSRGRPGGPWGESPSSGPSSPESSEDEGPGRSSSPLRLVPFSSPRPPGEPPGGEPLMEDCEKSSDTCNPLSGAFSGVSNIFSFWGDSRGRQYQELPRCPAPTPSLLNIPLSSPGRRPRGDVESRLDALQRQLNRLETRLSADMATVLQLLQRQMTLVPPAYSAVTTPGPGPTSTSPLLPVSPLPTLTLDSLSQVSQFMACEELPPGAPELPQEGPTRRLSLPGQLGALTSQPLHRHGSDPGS
row,Structure (SMILES),"hERG current change (%, negative = inhibition) at 10uM [%]"
1,O=C(Nc1ccnn1C1CCN(C2CCCC2)CC1)c1ccccc1,1.61
2,CCOC(=O)C1(CCc2ccccc2)CCN(C(=O)[C@@H]2C[C@@H](C)NC(=S)N2)CC1,6.08
3,COc1ccccc1NC(=O)COC(=O)C1CCN(/C=C/C(=O)C(F)(F)F)CC1,-49.6
4,Cc1ccc(-c2csc3ncn(CC(=O)N4CCOCC4)c(=O)c23)cc1C,-5.43
5,Cc1ccc2cccc(Oc3ncnc4scc(-c5ccc(Cl)cc5)c34)c2n1,3.87
6,Cc1sc2nc(CN3CCOCC3)[nH]c(=O)c2c1-c1ccccc1,2.19
7,COC(=O)c1[nH]c2ccc(C)cc2c1NC(=O)CN1CCN(c2ccccc2)CC1,-13.7
8,Cc1nc2cc(Nc3nnc(-c4ccccc4)c4ccccc34)ccc2n1C,-67.2
9,Cc1ccc(OCC(=O)N(C)Cc2ccccc2)c([N+](=O)[O-])n1,3.95
10,Cc1ccc(C2CC(=O)N3CN(c4ccc(Br)cc4)CSC3=C2C#N)o1 (centres unmarked),11.1
11,O=C(c1ccc2ccccc2n1)N1CCN(c2ccccc2)CC1,-3.81
12,COc1ccc2[nH]c(=O)c(CN(CCCN(C)C)C(=O)Nc3ccc(F)cc3)cc2c1,-65.7
13,CCOC(=O)N1CCN(Cc2nc3cc(NC(=O)CC)ccc3n2CC)CC1,9.4
14,CN1CCC(OC(=O)c2cccc(Cl)c2)CC1.Cl,-8.64
15,CCCCCN(C(=O)CCC(=O)OCC(=O)c1ccc(C(C)(C)C)cc1)c1c(N)n(CCCC)c(=O)[nH]c1=O,-33.7
16,CCSc1cc(C)nc2ncnn12,-0.742
17,COc1ccc(CN2CCN(C(=O)c3ccc(F)cc3)CC2)c(OC)c1.O=C(O)C(=O)O,-44.3
18,CCOc1ccc(N2CC(C(=O)Nc3cc(Cl)ccc3-n3cncn3)CC2=O)cc1 (centres unmarked),-64.2
19,CCCCCCNCC(=O)N1CCC(Cc2ccccc2)CC1,-71.7
20,Cc1ccc(NC(=O)CCNC(=O)c2ccc(Cl)cc2)cc1F,9.19
21,Cc1ccccc1OCCN1CCC(Cc2ccccc2)CC1.O=C(O)C(=O)O,-58.5

row,Structure (SMILES),"hERG current change (%, negative = inhibition) at 10uM [%]"
1,Cn1cnc2c1c(=O)n(Cc1c(Cl)cccc1Cl)c(=O)n2C,-3.36
2,C=CCNCC(O)COc1ccc(C(C)=O)cc1OC.O=C(O)C(=O)O (centres unmarked),-6.16
3,COc1ccccc1NC(=O)Cn1c([N+](=O)[O-])cnc1C,11
4,COc1ccc(CNCCc2ccc(Cl)cc2)c(OC)c1OC.O=C(O)C(=O)O,-51.6
5,COC(=O)C1=C(C)N(Cc2ccccc2)C(=NCCc2cccnc2)N[C@H]1c1ccccc1,-63
6,O=C(CSc1nnc(-c2ccc(O)cc2)n1Cc1ccco1)c1cccs1,-14.9
7,CN(CC(=O)Nc1ccc(Cl)c(C(F)(F)F)c1)Cc1cc(=O)n2ccsc2n1,-82.8
8,Clc1ccccc1Nc1nnc(-c2ccncc2)s1,-6.07
9,CCOC(=O)c1c(NC(=S)Nc2ccccc2)sc2c1CCN(CC)C2,-81.5
10,O=C(Nc1ccccc1)N1CCC(c2nc(-c3ccc(S(=O)(=O)N4CCOCC4)cc3)no2)CC1,-4.94
11,COc1ccc(CCNC(=O)C23CN(Cc4ccccc4)CC2C(c2cccc([N+](=O)[O-])c2)=NO3)cc1 (centres unmarked),-7.39
12,CC(C)N1CCN(Cc2cccc(-c3ccco3)c2)CC1CCO (centres unmarked),-35.9
13,Cc1ccc2ncnc(NCCCN3CCOCC3)c2c1,-13.6
14,CCOc1cc(C(=O)Nc2ccc([N+](=O)[O-])cn2)cc(OCC)c1OCC,-29
15,COc1ccc(NS(=O)(=O)c2ccc(NS(=O)(=O)c3cccs3)cc2)cc1,11.8
16,CCOC(=O)C1CCN(C(C)C(=O)c2c(C)[nH]c3cc(C)ccc23)CC1 (centres unmarked),-76.7
17,Cc1ccc(NC(=O)c2ccc(-n3cncn3)c([N+](=O)[O-])c2)cc1,-17.9
18,Cc1ccccc1C(=O)N1CCN(c2ccc(NC(=O)c3cccs3)cc2)CC1,4.97
19,CCCN(CCC)CCNC(=O)c1cc2c(-c3ccc(Cl)cc3)nn(C)c2s1,-65.6
20,NC(=O)c1ccccc1NC(=O)Nc1ccccc1Cl,11.8
21,O=C(Nc1ccccc1)N1CCC(n2c(=O)[nH]c3ccccc32)CC1,-8.18

row,Structure (SMILES),"hERG current change (%, negative = inhibition) at 10uM [%]"
1,S=c1[nH]nc(-c2ccc(Br)cc2)n1-c1ccc(Br)cc1,12.2
2,Cc1nnc(NC(=O)C2CCCO2)s1 (centres unmarked),3.17
3,O=C1NC2(CCCCCC2)Cc2ccccc21,-21.2
4,Cc1c(N=Cc2c(O)n(CCc3ccccc3)c(=O)[nH]c2=O)c(=O)n(-c2ccccc2)n1C,-39.3
5,CC(C(=O)N1CCOCC1)N1C(=O)c2cccc3cccc(c23)C1=O (centres unmarked),16.6
6,COc1ccccc1NC(=O)CN1CCN(CC(=O)Nc2ccc(S(N)(=O)=O)cc2)CC1,-27.8
7,CC(=O)N1CCN(c2nnc(-c3ccc(C)cc3)c3ccccc23)CC1,-38.6
8,Cn1c(=O)c2cc(S(=O)(=O)NCCC(=O)NCCC3=CCCCC3)ccc2n(C)c1=O,-15.8
9,CC(OC(=O)Cn1cnc2c1c(=O)n(C)c(=O)n2C)C(=O)NC1CCCCC1C (centres unmarked),15.4
10,C=CCn1c(N2CCN(c3ccc(OC)cc3)CC2)nc2c1c(=O)[nH]c(=O)n2C,-24.6
11,CN(C)C(=O)c1cc2cc(Br)ccc2s1,-3.77
12,CCCCCCCNC(=O)C1(CC2CC(c3cccc(Br)c3)=NO2)CCNCC1 (centres unmarked),-70.3
13,O=C(Cc1cccc(C(F)(F)F)c1)OCC(=O)N1CCN(S(=O)(=O)c2ccc(Cl)cc2)CC1,-6.07
14,COC(=O)c1ccc(CSc2nnc(NC(=O)C3CCCO3)s2)cc1 (centres unmarked),-23.5
15,CCOC(=O)Nc1nnc(Cc2ccc(Cl)c(Cl)c2)s1,5.09
16,O=C(O)c1cccc(NC(=O)c2cn(-c3ccccc3)nc2-c2ccc([N+](=O)[O-])cc2)c1,19.5
17,COc1ccc(C(=O)N2CCc3cc(OC)c(OC)cc3C2c2ccc(OC)c(OC)c2)cc1 (centres unmarked),-12
18,COc1cc(NC(=O)C/C(C)=N/NC(=O)C2CCCCC2)c(OC)cc1Cl,9.28
19,COc1ccc(N2CCN(CCCN)CC2)cc1,8.6
20,Cc1cccc(N2CCN(C(=O)c3ccc4nc(-c5ccco5)c(-c5ccco5)nc4c3)CC2C)c1 (centres unmarked),2.44
21,NCc1cccc(-n2cccn2)c1.O=C(O)CC(=O)O,-8.09

row,Structure (SMILES),"hERG current change (%, negative = inhibition) at 10uM [%]"
1,O=C(NC(CC(=O)N1CCCC(C(F)(F)F)C1)c1ccccc1)c1ccccc1Cl (centres unmarked),-8.81
2,CC(=O)N1CCC2(CC1)C/C(=N\NC(=S)Nc1ccccc1F)c1cc(O)ccc1O2,-69
3,COc1ccc(Nc2nc(N)nc(CN3CCc4ccccc4C3)n2)cc1,-56.4
4,CCCCCCNS(=O)(=O)c1ccc(Cl)s1,-12.9
5,CC(C)(C)c1cc(C(=S)N2CCN(CCO)CC2)cc(C(C)(C)C)c1O,-26.6
6,CN(C)CCNC(=O)c1ccc2c(c1)N(Cc1ccc(F)cc1)CCS2,-32.8
7,O=[N+]([O-])c1cccc(S(=O)(=O)Nc2ccc(S(=O)(=O)Nc3nccs3)cc2)c1,13.9
8,O=C(NCC(=O)N1CCCC(C(F)(F)F)C1)c1ccc2ccccc2c1 (centres unmarked),-11.3
9,CC(C)(C)OC(=O)N1CCC(c2c(C(=O)N3CCN(C(=O)c4ccco4)CC3)cnn2-c2ccc(F)cc2)CC1,-14.8
10,COc1ccc(NC(=O)c2ccccc2C)cc1,14.9
11,Cc1ccc(S(=O)(=O)NNC(=O)C(=O)NNS(=O)(=O)c2ccc(C)cc2)cc1,-1.99
12,NC(=S)Cc1nc2n(n1)Cc1ccccc1-2,21.6
13,CCOc1ccc(N(CC(=O)NCc2ccc(F)cc2)C(=O)c2ccco2)cc1,-54.6
14,COc1ccc(S(=O)(=O)N2CCC3(CC2)CC(=O)c2ccccc2O3)cc1C,-3.6
15,CS(=O)(=O)N1CCCC(C(=O)NCCCN2CCC(Cc3ccccc3)CC2)C1 (centres unmarked),-33.5
16,O=C(CN1CCN(c2ccccc2)CC1)Nc1ccc2c(c1)OCCO2,5.46
17,OC(COc1ccccc1)Cn1cc(Br)cn1 (centres unmarked),0.0411
18,CCC(C)NC(=O)C1CCCN(C(=O)NC2CCCCC2)C1 (centres unmarked),13.8
19,CCOC(=O)c1ccc2ncc(C(=O)OCC)c(NCCCN3CCOCC3)c2c1,-47.3
20,Cc1nc(CC(=O)N2CCN(S(=O)(=O)c3ccccc3C#N)CC2)cs1,10.3
